Each structure is given as a SMILES string. The whole screen tested about 13,000 compounds, of which about 3,200 (25%) showed an effect of 50% or more. Some of the results follow.

This assay has as its system P. falciparum stage V gametocytes. On the set-up: BacTiter-Glo ATP luminescence viability of purified stage V gametocytes in 384-well plates, per cent inhibition versus DMSO. Conditions: 48 h, 5 µM; inhibitor.
Regarding `Cn1nc(C(F)(F)F)c(-c2ccc(F)cc2)c1NC(=O)Nc1ccc(F)cc1F` [TCMDC-123774], the “% Inhibition” value is 47.06%.
Regarding `CC1(C)C(N(O)C(=O)Nc2ccc(Cl)c(Cl)c2)N(c2ccc(Cl)c(Cl)c2)C(=O)N1CCc1ccccc1` (stereo not drawn) [TCMDC-125555], the “% Inhibition” value is -2.423%.
As for `CCc1cn2c3c(cc(C(=O)N[C@@H](Cc4ccccc4)[C@H](O)CNCc4ccccc4C)cc13)N(C)S(=O)(=O)CC2` [TCMDC-135922], the “% Inhibition” value amounted to -22.32%.
Take `CCc1cc2c(=O)c(-c3nc(C)cs3)c([C@H](N)Cc3ccc(O)cc3)oc2cc1O` [TCMDC-124111]: the “% Inhibition” value worked out at 0.6377%.
The result for `CCOC(=O)CNC(=O)N(CCN(Cc1ccccc1)C(=O)NCC(=O)OCC)Cc1ccccc1` [TCMDC-138999] reads 6.745%; that for `O=C(Nc1ccc(Cn2ncc(N3CCCNCC3)c(Cl)c2=O)cc1)Nc1ccc(OCc2ccccc2)cc1` [TCMDC-133319], 26.32%; that for `CCNc1cc(C)nc(Nc2ccc(NC(=O)c3ccccc3)cc2)n1` [TCMDC-124988], -14.46%.
The result for `OC(CNCc1ccccc1)c1cc(OCc2ccccc2)cc(OCc2ccccc2)c1` (stereo not drawn) [TCMDC-132079] reads 44.54%; that for `Nc1nccc2ccc(-c3ccc(Oc4ccccc4)cc3)cc12` [TCMDC-133432], 19.11%.
Take `c1ccc(Oc2ccc(Nc3ccnc4cc(-c5csc(CN6CCCCC6)n5)ccc34)cc2)nc1` [TCMDC-138428]: the “% Inhibition” value amounted to -35.56%.
For `COCCOc1ccc(C(F)(F)F)cc1NC(=O)Cc1c(F)cccc1Cl` [TCMDC-125025], the “% Inhibition” value is -70.46%.
`Cc1[nH]c(C)c(-c2ccc(C(=O)c3ccccc3)cc2)c(=O)c1Br` [TCMDC-137419]: the “% Inhibition” value amounted to 74.6%.
With `CC(CN(C)C)C(=O)Nc1cccc(-c2ccc(-c3nc4ccccc4[nH]3)cc2)c1` (stereo not drawn) [TCMDC-137107], the “% Inhibition” value was -47.86%.
Take `COc1ccc(-c2cccc(NC(=O)c3cccc(C#N)c3)c2)cc1CNC(C)C` [TCMDC-132622]: the “% Inhibition” value turned out to be 84.95%.
To `COc1ccccc1-c1csc(C(=O)NC2CCCCN(Cc3ccc(C(C)(C)C)cc3)C2)c1` (stereo not drawn) [TCMDC-134516] belongs 70.05%.
For `Cn1cc(Br)c(-c2cccc(Nc3ccnc4cc(-c5nccs5)ccc34)c2)n1` [TCMDC-138333], the “% Inhibition” value is 50.96%.
Regarding `COc1ccc(Cl)cc1-c1nc(C(=O)NCCN2CCCCC2)c(C(C)C)s1` [TCMDC-133715], the “% Inhibition” value is on record as 16.92%.
Regarding `COc1ccc(Cl)c(CC2c3cc(O)c(Cl)cc3CCN2C)c1` (stereo not drawn) [TCMDC-137168], the “% Inhibition” value worked out at -67.78%.
Turning to `COc1ccc(NC(=O)CCNc2ccnc(NCCc3ccc(F)cc3)n2)cc1` [TCMDC-134823], the “% Inhibition” value is reported as 38.74%.
Turning to `CCC(CC)(Cc1ccccc1)NC(=O)[C@H](CC(C)C)Nc1ccc(C#N)c2ccccc12` [TCMDC-136625], the “% Inhibition” value is listed as -7.489%.
As to `NC(N)=NN=Cc1c[nH]c2ccc(-c3ccccc3)cc12` [TCMDC-138961], the “% Inhibition” value was -59.33%.
The result for `CC(CNC(=N)c1cccc(C(=N)NCC(C)Oc2cccc(C3CCCCC3)c2)n1)Oc1cccc(C2CCCCC2)c1.Cl` (stereo not drawn) [TCMDC-137455] reads 116.2%; that for `O=C(O)C(F)(F)F.c1cc(-c2ccc(CNCc3ccsc3)cc2)cc(-c2nc3ccccc3[nH]2)c1` [TCMDC-132563], -10.09%; that for `Nc1ccncc1C(=O)NCCCCN1CCN(c2nsc3ccccc23)CC1` [TCMDC-137310], 70.91%.
The result for `FC(F)(F)c1ccc2[nH]c(-c3ccc(-c4cccc(CNCCN5CCNCC5)c4)cc3)nc2c1` [TCMDC-132864] reads 103.8%.
`COc1ccc2nccc([C@@H](O)CN3CCC(NCc4nc5c([N+](=O)[O-])cccc5[nH]4)CC3)c2c1` [TCMDC-140982]: the “% Inhibition” value was -2.529%.
For `CCN(CC)CCN(Cc1ccc(-c2ccc(C(F)(F)F)cc2)cc1)C(=O)Cn1c(CCc2ccc(F)c(F)c2F)nc(=O)c2ccc(F)cc21` [TCMDC-141072], the “% Inhibition” value is 19.94%.
The result for `COc1ccc(C2CC(=O)C3=C(C2)NC(C)=C(C(=O)OC(C)C)C3c2ccc(O)cc2)cc1OC` (stereo not drawn) [TCMDC-125633] reads 43.1%; that for `COC(=O)/C=C/c1ccc(CC(C)NCC(O)c2cccc(Br)c2)cc1` (stereo not drawn) [TCMDC-131443], 13.24%.
On to `Cc1cc2c(NC(=O)NC3CCN(Cc4ccc(Cl)c(Cl)c4)CC3)cccc2cn1` [TCMDC-141771], for which the “% Inhibition” value is on record as 11.02%.
In the case of `CC(C)CN1CCN(CCNc2c3ccccc3nc3ccccc23)CC1` [TCMDC-138008], the “% Inhibition” value is 92.54%.
As for `Oc1ccc(CCNCc2ccc(OCc3ccccc3)c(OCc3ccccc3)c2)cc1` [TCMDC-131868], the “% Inhibition” value is reported as 6.388%.
For the molecule `COc1cc2nc(N3CCC(CNC(=O)c4ccc(-c5ccc(-c6noc(C)n6)cc5)cc4)CC3)nc(N)c2cc1OC` [TCMDC-138754], the “% Inhibition” value turned out to be 115%.
The result for `COc1ccc(NC(=O)C2CCN(CCCCCNC(=O)/C=C/c3ccc(Cl)c(Cl)c3)CC2)cc1` [TCMDC-136128] reads 80.86%; that for `Cc1ccc(CCC(C)NCC(O)c2cccc(C(F)(F)F)c2)cc1` (stereo not drawn) [TCMDC-131446], 13.09%.
For `O=C(Cc1ccc(Cl)cc1)NC1CCN(c2ccnc3cc(Cl)ccc23)C1` (stereo not drawn) [TCMDC-133399], the “% Inhibition” value is listed as -11.42%.
As for `O=C(Nc1ccc(Cl)c(Cl)c1)N1CCC(CN2CCC(c3c[nH]c4ccccc34)CC2)CC1` [TCMDC-140195], the “% Inhibition” value was determined as -22.77%.
Turning to `COC(=O)Cn1c2ccccc2c2c(N)c(C(=O)OC)c(C)nc21` [TCMDC-131562], the “% Inhibition” value is 7.659%.
On to `Cc1ccccc1C1CCN(C2CCC(NC(=O)C3=Cc4ccccc4OC3)CC2)CC1` (stereo not drawn) [TCMDC-133553], for which the “% Inhibition” value came to -49.51%.
In the case of `Cc1ccc(NC(=S)NC2CCN(CCCCCNC(=O)/C=C/c3ccc(Cl)c(Cl)c3)CC2)cc1Cl` [TCMDC-135901], the “% Inhibition” value is listed as 122.2%.
Take `CCNC(=O)c1cc(S(=O)(=O)N2CCN(c3ccccn3)CC2)cs1` [TCMDC-124848]: the “% Inhibition” value was 88.58%.
As to `COc1ccc2ncc(F)c(CCN3CC(O)C(CNCc4ccccc4)C3)c2n1` (stereo not drawn) [TCMDC-136498], the “% Inhibition” value was 50.66%.
For `Cc1ccc(N2C(N)=NC(N)=NC2(C)C)cc1Cl` [TCMDC-137708], the “% Inhibition” value was -11.46%.
On to `CS(=O)(=O)Nc1ccc2[nH]cc(C3CCN(CC4CCN(C(=O)/C=C/c5ccc(Cl)c(Cl)c5)CC4)CC3)c2c1` [TCMDC-139813], for which the “% Inhibition” value came out at 20.88%.
Regarding `O=C(Nc1ccc(C(F)(F)F)cc1)NC1CCN(c2ccnc3ccccc23)C1` (stereo not drawn) [TCMDC-133578], the “% Inhibition” value is listed as 40.18%.
On to `CN(C)c1ccc(CN2CCCCC(NC(=O)c3cc(-c4ccccc4F)cs3)C2)cc1` (stereo not drawn) [TCMDC-134471], for which the “% Inhibition” value is recorded as -62.25%.
For the molecule `Cc1cc(C)c(NC(=O)N[C@H]2CCN(CCCCCNC(=O)/C=C/c3ccc(Cl)c(Cl)c3)C2)c(C)c1` [TCMDC-139513], the “% Inhibition” value is 86.25%.
In the case of `COc1ccc(CNCc2cccc(-c3cccc(-c4nc5ccc(F)cc5[nH]4)c3)c2)cc1` [TCMDC-132717], the “% Inhibition” value was -45.78%.
The result for `CCOC(=O)C1CCN(CCOc2cc(NC(=O)/C=C/c3ccccc3Cl)ccc2Br)CC1` [TCMDC-140963] reads -16.5%; that for `COc1ccc(Cl)cc1NC(=O)Nc1cc(C)nc2ccccc12` [TCMDC-125497], -49.54%; that for `COc1ccc2c(NN=Cc3cccc(F)c3)cc(C)nc2c1` [TCMDC-142085], 106.9%.
Consider `O=C1C(c2ccccc2)=C(Nc2ccc([N+](=O)[O-])cc2)c2ccccc21` [TCMDC-125490], for which the “% Inhibition” value is reported as 10.18%.
Take `CC(C)CNc1c2c(nc3cnn(-c4c5c(nc6cn[nH]c46)CCCC5)c13)CCCC2` [TCMDC-131555]: the “% Inhibition” value was -4.273%.
On to `CCOC(=O)c1c[nH]c2c(ccc3ccccc32)c1=O` [TCMDC-123857], for which the “% Inhibition” value is 33.13%.
As for `OC(CNc1cccc(Cl)c1)Cn1c2ccc(Cl)cc2c2cc(Cl)ccc21` (stereo not drawn) [TCMDC-125716], the “% Inhibition” value is given as 20.85%.
Regarding `COc1ccc(C2C(C(=O)Nc3ccc4c(c3)OCO4)c3cc(OC)c(OC)cc3C(=O)N2C)cc1` (stereo not drawn) [TCMDC-123593], the “% Inhibition” value was 37.81%.
In the case of `CC(C)Cn1c(N)cc(=O)n(C)c1=O` [TCMDC-123470], the “% Inhibition” value was 3.426%.
`Cc1ccnc(-n2c(C)cc(C=C3SC(=Nc4ccccc4)N(Cc4ccco4)C3=O)c2C)c1` [TCMDC-125659]: the “% Inhibition” value is given as -67.39%.
Turning to `O=C(Nc1ccc2c(ccn2C2CCCN(Cc3cc(F)cc(F)c3F)CC2)c1)c1ccco1` (stereo not drawn) [TCMDC-135087], the “% Inhibition” value is 26.42%.
Consider `OC(CNCc1ccccc1OCc1ccccc1)c1cccc(I)c1` (stereo not drawn) [TCMDC-140522], for which the “% Inhibition” value is 41.43%.
For the molecule `Cc1ccccc1C1CCN(C2CCC(NC(=O)c3ccc(-c4cccc(C(F)(F)F)c4)o3)CC2)CC1` (stereo not drawn) [TCMDC-134108], the “% Inhibition” value amounted to 57.44%.
Turning to `O=C(NC1CC1)c1ccc(Nc2nccc(-c3c(-c4cccc(NC(=O)c5c(F)cccc5F)c4)nn4ccccc34)n2)cc1` [TCMDC-136002], the “% Inhibition” value came to -35.37%.
The result for `CCc1cccc2c(C#N)cn(CC(=O)NCCc3ccccc3)c12` [TCMDC-124363] reads 56.03%; that for `COc1cccc(C23N=C(Nc4nc5ccccc5[nH]4)NC2(c2cccc(OC)c2)NC(Nc2nc4ccccc4[nH]2)=N3)c1` (stereo not drawn) [TCMDC-139087], 19.76%; that for `O=C(NCc1ccc(C(=O)NC2CCCCCC2)cc1)c1ccc(O)c(-c2ccc(Cl)c(Cl)c2)c1` [TCMDC-140846], -16.48%.
As for `O=c1[nH]ccc2nc(N[C@@H]3CCNC3)nc(Nc3cccc(S(=O)(=O)N4CCOCC4)c3)c12` [TCMDC-135047], the “% Inhibition” value worked out at 89.83%.
As to `CN(C)CC1CCCN1Cc1ccccc1-c1cnn(C)c(=O)c1Oc1ccc(F)cc1` (stereo not drawn) [TCMDC-135098], the “% Inhibition” value is 10.73%.
For `O=C(/C=C/c1ccc(Cl)c(Cl)c1)NCCCCCN1CCC(NC(=O)c2ccc(F)cc2)CC1` [TCMDC-135840], the “% Inhibition” value is 0.6546%.
The result for `O=C(Nc1cccc(CN2CCN(C(=O)c3cccc(Cl)c3)CC2)c1)c1cccs1` [TCMDC-136326] reads 0.1034%.

The term % Inhibition denotes the relative decrease from the control value, in per cent.

For the origin of these results see PMC4552634, “A New Set of Chemical Starting Points with Plasmodium falciparum Transmission-Blocking Potential for Antimalarial Drug Discovery” (PLoS ONE, 2015).
